NPC1 promoter act: qHTS Assay for NPC1 Promoter Activators; actives 2.4% (n = 320,000); Potency, µM (series often up to 9.22 µM), inactives show top-dose activation, actives largely listed as activators; AID 485313, 2010; Huh7 NPC1 promoter luciferase reporter, 24 h; also: % of control where 0% means no effect; nearly all actives have a fitted effect of over 60% in size
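Luminescence read-out of NPC1 promoter-driven luciferase in stably transfected Huh7 cells; compounds delivered in DMSO and left 24 h at 37C, 5% CO2, qHTS titration format.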
Rab9 promoter act: qHTS Assay for Rab9 Promoter Activators. Huh7 Rab9 promoter-luciferase reporter, luminescence, 24 h. actives 2.8% (n = 320,000). Potency, µM (doses to about 9.22 µM), without a hit: at the highest dose activation, negative = inhibition, most hits filed as activators; also: % of control where 0% means no effect; nearly all actives have a fitted effect of over 60% in size
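Luminescence read-out: Huh7 cells stably expressing Rab9-luciferase, treated 24 h with compound at 37 °C, then lysed with luciferase reagent for 10 min at ambient before reading.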
ELG1 genotoxic: qHTS screen for small molecules that induce genotoxicity in human embryonic kidney (HEK293T) cells expressing luciferase-tagged ELG1. HEK293T ELG1-luciferase reporter, luminescence, 16 h. Potency, µM (doses to about 46 µM), for inactives: at the top dose activity change, positive = activation, most hits filed as activators. actives 1.3% (n = 330,000); also: % of control where 0% means no effect; nearly all actives have a fitted effect of over 60% in size
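After overnight (16 hr) compound treatment at 37 °C, ELG1-luciferase HEK293T cells were lysed with ONE-Glo; luminescence quantified 30 min later at room temperature.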
SMN2 splice enh: qHTS Assay for Enhancers of SMN2 Splice Variant Expression. HEK293 SMN2-luciferase splicing reporter, luminescence, 30-36 h. AID 1458, 2008. Potency, µM (doses to about 46.1 µM), for inactives: top-dose activity change, positive = activation, actives largely listed as activators. actives 2.8% (n = 210,000); also: % of control where 0% means no effect; nearly all actives have a fitted effect of over 55% in size
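qHTS luciferase splicing reporter: luminescence rises when SMN2 exon 7 is included in transfected HEK293 cells. Compound exposure lasted 30-36 h at 37C, with 4.5 mM final sodium butyrate as control, followed by a ONE-Glo read.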
FLuc counter: qHTS profiling assay for firefly luciferase inhibitor/activator using purifed enzyme and Km concentrations of substrates (counterscreen for miR-21 project). AID 588342, 2011. actives 6.9% (n = 360,000). purified FLuc, Km substrates, luminescence inhibition. Potency, µM (top dose mostly 57.5 µM), for inactives: at the highest dose activity change, negative = inhibition, most hits filed as inhibitors. Luciferin 4-monooxygenase (Photinus pyralis), P08659;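 also: plate controls were vehicle for no effect and reference inhibitor for full effect; nearly all actives have a fitted effect of over 55% in size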
Target sequence (P08659 whole entry, looked up): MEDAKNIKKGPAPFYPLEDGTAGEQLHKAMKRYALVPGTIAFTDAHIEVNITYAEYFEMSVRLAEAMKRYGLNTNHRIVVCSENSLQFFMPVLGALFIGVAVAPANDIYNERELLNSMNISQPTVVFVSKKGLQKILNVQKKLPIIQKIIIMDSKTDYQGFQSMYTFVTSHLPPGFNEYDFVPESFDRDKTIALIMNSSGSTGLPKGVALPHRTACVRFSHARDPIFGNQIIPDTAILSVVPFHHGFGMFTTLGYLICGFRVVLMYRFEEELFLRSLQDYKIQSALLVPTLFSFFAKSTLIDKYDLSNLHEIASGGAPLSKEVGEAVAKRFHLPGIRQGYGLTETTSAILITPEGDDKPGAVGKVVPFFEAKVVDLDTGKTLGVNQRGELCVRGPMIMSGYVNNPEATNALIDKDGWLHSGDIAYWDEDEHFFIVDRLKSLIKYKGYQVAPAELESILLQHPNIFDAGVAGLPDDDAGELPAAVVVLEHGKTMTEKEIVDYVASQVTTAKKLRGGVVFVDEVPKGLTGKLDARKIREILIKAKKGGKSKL
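Purified P. pyralis luciferase, 10 nM final, with Km-level 10 uM D-luciferin and 10 uM ATP in 50 mM Tris acetate pH 7.5, 10 mM Mg acetate, 0.01% Tween-20, 0.05% BSA; 6-point qHTS titration about 60 µM downward; luminescence read.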
* marks the source's active call; other numbers are inactive results; ? = inconclusive; / = no result given; [ ] = another dose, or the depositor's remark. Most compounds without a hit are left out; they make up all but 7.5% or so of the library. Calls follow the shape of the dose curve; as a rule, active = well fitted curve in the direction sought with a large enough effect; inconclusive = small, poorly fitted or top-dose-only effect, or another doubt; inactive = no such curve, though single readings can be large; an effect the other way counts as inactive or inconclusive. Potency is read from the fitted curve at half-maximal effect.

SMILES	NPC1 promoter act	Rab9 promoter act	ELG1 genotoxic	SMN2 splice enh	FLuc counter
COc1ccc(C(=O)/C=C/Nc2cccc(C)n2)cc1OC	2.2µM*	2µM*	?	13µM*	3.8µM*
Cc1ccccc1-c1noc(-c2cccnc2NCc2ccco2)n1	/	/	/	/	5%
CCCC/C=C/C(NC(=O)Oc1cccc(C(F)(F)F)c1)c1ccccc1 (configuration not stated)	/	/	/	-15%	/
CCOC(=O)c1sc(NC(=O)Nc2ccc(Cl)cc2)cc1C	20%	1%	?	-22%	6.7µM*
O=C(O)CCCNS(=O)(=O)c1ccc2c(c1)OCCCO2	-2%	-4%	-1%	-10%	-1%
COc1ccc(-c2noc(-c3ccc(NCc4cccnc4)c([N+](=O)[O-])c3)n2)cc1	/	/	/	/	-15%
O=C(Nc1ccccc1N1CCOCC1)c1cc2ccccc2o1	?	16%	4%	/	9.5µM*
CCCc1cc(=O)n2[nH]c(-c3ccc(C)cc3)cc2n1	4µM*	4µM*	?	13µM*	9.5µM*
COCc1cc(=O)[nH]c(Nc2nc3ccccc3o2)n1	?	26%	?	-37%	?
O=C(CNC(=O)Cc1ccccc1)N=Nc1c(O)[nH]c2ccccc12	0%	15%	-5%	/	3%
Cc1cnc(N)c2c(=O)oc3ccccc3c12	5%	-1%	?	28%	-10%
CCOC(=O)c1sc(NC(=O)c2cc3ccccc3o2)nc1C	-42%	-17%	14%	11µM*	2.4µM*
Cc1cc(C)c(OCC(O)CN2CCN(C(=O)c3ccccc3)CC2)c(C)c1 (configuration not stated)	-2%	19%	-1%	/	-1%
O=[N+]([O-])c1ccc(N/N=C/c2ccccc2O)cc1	-7%	20%	?	/	15µM*
CCn1c(C)cc(/C=C2/SC(=S)NC2=O)c1C	?	?	?	?	4.8µM*
O=C(NCc1ccc(-c2nc3ccccc3s2)cc1)c1ccc(Br)o1	14%	24%	?	-21%[1.84 µM]	11µM*
O=C1NC(c2ccccc2)(C(F)(F)F)SC2=CCCCCN12 (configuration not stated)	-4%	-1%	-3%	-17%	0%
COc1cc(/C=N\NC(=O)c2ccc(-c3ccccc3)cc2)cc(OC)c1OC(C)=O	-3%	12%	-2%	/	?
CN(C(=O)COC(=O)C(Cc1ccccc1)NC(=O)c1ccccc1)c1ccccc1 (configuration not stated)	2%	2%	4%	0%	1%
Cc1ccc(C(=O)COC(=O)C2CC3CCCC(C2)C3=O)cc1[N+](=O)[O-] (configuration not stated)	-1%	2%	1%	/	-1%
Cc1nnc(N2C(=O)c3ccc(Br)cc3C2=O)s1	2%	6%	0%	/	-2%
NS(=O)(=O)c1cccc(NC(=O)c2cc3ccccc3o2)c1	?	?	8%	/	2.1µM*
Cc1cc(NC(=O)NC(=O)c2ccccc2)no1	4µM*	2.5µM*	15µM*	/	?
COc1ccc(C(=O)Nc2nc3nccc(-c4ccccc4)n3n2)cc1	-3%	1%	-3%	-25%	9.5µM*
Oc1cc2ccccc2nc1-c1ccccc1Cl	-3%	-3%	-5%	/	-14%
SMILES	NPC1 promoter act	Rab9 promoter act	ELG1 genotoxic	SMN2 splice enh	FLuc counter
C=CCOc1cccc(C(=O)/C=C2/C(=O)Nc3ccccc32)c1	-6%	-4%	18%	/	7.6µM*
Cc1ccc(CN2CC(C(=O)Nc3ncc(C)s3)CC2=O)cc1 (configuration not stated)	-7%	-7%	17%	/	2%
COc1cc(/C=C2\COC/C(=C\c3ccc(O)c(OC)c3)C2=O)ccc1O	-11%	-43%	-17%	/	17µM*
COc1ccccc1CC(=O)Nc1ccc2nc(C)sc2c1	17%	21%	?	/	17µM*
CCc1c(O)nc(SCC(=O)Nc2nc3ccccc3s2)n(-c2ccc(C)cc2)c1=O	20%	16%	17%	/	21µM*
Cc1ccc(S(=O)(=O)Nc2cc3c4c(c2)CCN4C(=O)CC3)cc1	-8%	3%	10µM*	/	-1%
Cc1ccc(C(O)c2nc3ccccc3n2C)cc1 (configuration not stated)	0%	-1%	-3%	/	4%
O=C(O/N=C/c1ccc(Cl)cc1)C1CCCCC1	1%	1%	-2%	/	2.7µM*
Cc1ccc(-c2nnc(NC(=O)c3ccco3)o2)c(C)c1	?	?	-4%	/	2.7µM*
COc1cccc(/C=C/C(=O)OCC(=O)Nc2ccc(Cl)c(S(=O)(=O)N(C)C)c2)c1OC	0%	-2%	2%	5%	13µM*
O=C(COc1ccc2ccccc2c1Br)N1CCCC1	19%	?	?	/	?
O=C(Nc1nccc(-c2cccs2)n1)c1cccs1	2.8µM*	?	?	?	19µM*
O=C(Nc1ccc(Cl)c(Cl)c1)Nc1ccc([N+](=O)[O-])cn1	5%	4%	11%	/	-13%
CCc1ccccc1NC(=O)Nc1cccc(F)c1	-4%	1%	-5%	-4%	?
Cc1ccc(C(=O)NCCc2ccc(F)cc2)s1	1.4µM*	2.8µM*	?	4.5µM*	9.5µM*
Cc1nc(-c2cccs2)sc1C(=O)O	-4%	0%	0%	/	-18%
Cc1ccc(C(=O)Nc2nc(=O)n(C(=O)c3ccccc3Cl)s2)cc1	?	3.2µM*	?	?	5.4µM*
COc1ccccc1N=Nc1nc(-c2ccccc2)c(-c2ccccc2)[nH]1	-3%	0%	-7%	0%	12µM*
CCOc1ccccc1Nc1sc(C(=O)c2ccccc2)c(N)c1C(=O)Nc1ccc(F)cc1	/	/	/	/	6%
CC1(C)CC(=O)C(N=Nc2cccc([N+](=O)[O-])c2)=C(O)C1	0%	20%	18µM*	/	11µM*
CC(C)(C)c1ccc(-c2noc(-c3ccc4c(c3)CCO4)n2)cc1	?	26%	?	/	8.5µM*
CCn1c(NCc2ccc(OC)cc2)nc2ccccc21	1%	7%	11%	/	?
Cc1ccc(/C=N/Nc2cccc(C(=O)O)c2)s1	0.089µM*	0.089µM*	?	0.25µM*	0.95µM*
CC(OC(=O)Cc1n[nH]c(=O)c2ccccc12)C(=O)Nc1cccc([N+](=O)[O-])c1 (configuration not stated)	-3%	15%	-1%	-6%	-3%
CC(C)(C)c1ccc(-c2noc(CNC(=O)c3ccco3)n2)cc1	0%	6%	10%	/	15µM*

Bioassay records from PubChem.
